Among all 39,000 compounds or so, about 3,300 (8.5%) were called active. For the sample, actives were picked, then their nearest neighbours and some compounds at random.
test system: HepG2; assay: cytotoxicity call (relative viability < 0.9); details: 10 µM

Row | Compound | cytotoxicity call
1 | Cc1noc(C)c1NC(=O)N(C)C[C@@H]1Oc2ccc(NC(=O)CCCN(C)C)cc2C(=O)N([C@@H](C)CO)C[C@@H]1C | inactive
2 | Nc1nc(F)nc2c1ncn2[C@@H]1O[C@H](CO)[C@@H](O)[C@H]1O | active
3 | COc1ccc(NC(=O)Nc2ccc3c(c2)C(=O)N([C@@H](C)CO)C[C@@H](C)[C@@H](CN(C)Cc2ccncc2)OCCCC[C@@H](C)O3)cc1 | inactive
4 | C[C@H]1CN([C@@H](C)CO)C(=O)c2cccc(NS(C)(=O)=O)c2O[C@H]1CN(C)S(=O)(=O)c1cccs1 | inactive
5 | COc1ccc(C#Cc2ccc3c(c2)[C@]2(C(=O)N3)[C@H](C(=O)N3CCCCCCC3)[C@H]3C(=O)O[C@H](c4ccccc4)[C@H](c4ccccc4)N3[C@@H]2c2ccc(O)cc2)cc1 | active
6 | CC(C)c1cc(N2CC[C@@H](N)C2)nc(N)n1 | inactive
7 | CCN(CCCc1ccccc1)CCCc1ccccc1.O=C(O)CC(O)(CC(=O)O)C(=O)O | inactive
8 | C[C@@H]1CCCCO[C@H](CN(C)Cc2ccccc2)[C@@H](C)CN([C@H](C)CO)C(=O)c2cc(NC(=O)Nc3cccc4ccccc34)ccc2O1 | inactive
9 | COc1cc(CCC(=O)O)oc(=O)c1 | inactive
10 | C[C@@H]1CN([C@@H](C)CO)C(=O)c2cc(NC(=O)Nc3ccc4c(c3)OCO4)ccc2O[C@@H](C)CCCCO[C@@H]1CN(C)S(=O)(=O)c1ccc(F)cc1 | inactive
11 | C[C@@H]1COCCC(=O)N1 | inactive
12 | C[C@@H]1CCCCO[C@H](CN(C)C(=O)Nc2ccc3c(c2)OCO3)[C@H](C)CN([C@@H](C)CO)C(=O)c2cc(NC(=O)CCC(F)(F)F)ccc2O1 | inactive
13 | C[C@@H]1CN([C@H](C)CO)C(=O)c2cccc(NC(=O)C3CC3)c2O[C@@H]1CN(C)S(=O)(=O)c1cccs1 | inactive
14 | COc1ccc(NC(=O)Nc2cccc3c2O[C@H](CN(C)Cc2ccc(Cl)c(Cl)c2)[C@H](C)CN([C@@H](C)CO)C3=O)cc1 | inactive
15 | C[C@@H]1CN([C@@H](C)CO)C(=O)c2cccc(NC(=O)c3ccc(-c4nccs4)cc3)c2O[C@H]1CN(C)C(=O)Nc1ccc(F)cc1 | inactive
16 | CCS(=O)(=O)N1C[C@]2(CCN(CC2)S(=O)(=O)c2cn(cn2)C)c2c(n(c3cc(ccc23)OC)C)[C@H]1CO | inactive
17 | C[C@@H]1CN([C@H](C)CO)C(=O)c2cc(NC(=O)Nc3ccc(F)cc3)ccc2O[C@@H](C)CCCCO[C@@H]1CN(C)C(=O)C1CCCCC1 | inactive
18 | CC(C)NC(=O)Nc1ccc2c(c1)CC(=O)N([C@@H](C)CO)C[C@H](C)[C@H](CN(C)S(=O)(=O)c1ccc(F)cc1)O2 | inactive
19 | COc1ccc(CN(C)C[C@@H]2OCCCC[C@@H](C)Oc3ccc(NC(=O)Nc4ccc(OC)cc4)cc3C(=O)N([C@H](C)CO)C[C@H]2C)cc1 | inactive
20 | COc1ccc(Oc2cc(NCCC(F)(F)F)c3ncc(-c4ccc(C(=O)NC5CC5)c(C)c4)n3n2)c(F)c1F | inactive
21 | Cc1noc(C)c1S(=O)(=O)Nc1ccc2c(c1)C(=O)N([C@H](C)CO)C[C@H](C)[C@H](CN(C)C(=O)Nc1ccccc1)O2 | inactive
22 | C[C@H](N)CCCP(=O)(O)O | inactive

Row | Compound | cytotoxicity call
23 | C[C@H](CO)N1C[C@H](C)[C@@H](CN(C)C(=O)C2CCCCC2)OCCCC[C@H](C)Oc2ccc(NC(=O)Nc3cccc4ccccc34)cc2C1=O | inactive
24 | C[C@@H]1CCCCO[C@H](CN(C)CC2CCCCC2)[C@H](C)CN([C@H](C)CO)C(=O)c2cc(NS(=O)(=O)c3ccccc3)ccc2O1 | inactive
25 | C[C@H](CO)N1C[C@H](C)[C@H](CN(C)S(=O)(=O)c2cccs2)OCCCC[C@H](C)Oc2ccc(NC(=O)NC3CCCCC3)cc2C1=O | inactive
26 | OCCn1cncn1 | inactive
27 | C[C@H]1CCCCO[C@H](CN(C)C(=O)CCC(F)(F)F)[C@@H](C)CN([C@@H](C)CO)C(=O)c2cc(NC(=O)Cc3ccccc3)ccc2O1 | active
28 | O=C(C[C@H]1CC[C@H]2[C@@H](COC[C@@H](O)CN2C(=O)Nc2ccc(Cl)cc2)O1)NC1Cc2ccccc2C1 | active
29 | C[C@@H]1CN([C@H](C)CO)C(=O)c2cc(NC(=O)Nc3ccc(F)cc3)ccc2O[C@@H]1CN(C)Cc1ccc(Cl)c(Cl)c1 | inactive
30 | C[C@H](CO)N1C[C@H](C)[C@@H](CN(C)C(=O)CCN2CCCCC2)Oc2ncc(C#Cc3ccccc3)cc2C1=O | inactive
31 | C[C@@H]1CN([C@@H](C)CO)C(=O)c2cccc(NS(=O)(=O)c3ccccc3)c2O[C@H]1CN(C)Cc1ccncc1 | inactive
32 | COc1ccc(CN(C)C[C@H]2OCCCC[C@@H](C)Oc3ccc(NC(=O)Nc4cccc5ccccc45)cc3C(=O)N([C@H](C)CO)C[C@@H]2C)cc1 | active
33 | CC(C)CCCC(C)C1CCC2C3CC(=O)C4CC(O)CCC4(C)C3CCC12C (stereo not drawn) [5alpha-CHOLESTAN-3beta-OL-6-ONE ] | inactive
34 | C[C@@H]1CCCCO[C@H](CN(C)Cc2ccc(C(=O)O)cc2)[C@H](C)CN([C@@H](C)CO)C(=O)c2cc(NC(=O)Nc3ccc(F)cc3)ccc2O1 | inactive
35 | C[C@H]1CN([C@@H](C)CO)C(=O)c2cc(NC(=O)Cc3cn(C)c4ccccc34)ccc2O[C@@H]1CN(C)Cc1ccc(Cl)c(Cl)c1 | inactive
36 | Cc1ccc(S(=O)(=O)Nc2cccc3c2O[C@H](CN(C)Cc2ccc(-c4ccccc4)cc2)[C@@H](C)CN([C@@H](C)CO)C3=O)cc1 | inactive
37 | Cc1csc2c(N3CCC(Cn4cc(C(C)(C)N)nn4)CC3)ncnc12 | inactive
38 | CO[C@H]1CN(C(=O)c2ccnnc2)[C@H]2COC[C@@H]12 | inactive
39 | C[C@H](CO)N1C[C@H](C)[C@H](CN(C)S(=O)(=O)c2ccccc2)Oc2c(NC(=O)Nc3cccc4ccccc34)cccc2C1=O | inactive
40 | CO[C@@H]1CN(C)C(=O)c2ccc(NC(=O)C3CC3)cc2OC[C@H](C)N(C(=O)C2CCOCC2)C[C@@H]1C | inactive
41 | C[C@@H]1CN([C@H](C)CO)C(=O)c2cc(NC(=O)NC3CCCCC3)ccc2O[C@H]1CN(C)S(=O)(=O)c1cn(C)cn1 | inactive
42 | CCS(=O)(=O)Nc1ccc2c(c1)C(=O)N(C)[C@@H]1CC[C@@H](CC(=O)N[C@@H]3CCN(Cc4ccccc4)C3)O[C@@H]1CO2 | inactive
43 | C[C@@H]1CN([C@@H](C)CO)C(=O)Cc2cc(NC(=O)CCN3CCOCC3)ccc2O[C@@H]1CN(C)S(=O)(=O)c1ccccc1 | inactive
44 | C[C@@H]1CN([C@H](C)CO)S(=O)(=O)c2ccc(C#CC(C)(C)O)cc2O[C@@H]1CN(C)Cc1ccncc1 | inactive

Reference: the antibiotic and cytotoxicity screens of Wong et al. (2023)
